NS1 inh: inhibitors of influenza NS1 protein function; AID 2326; Potency, µM (series often up to 46.1 µM), for inactives: at the top dose activity, positive = more growth; actives 0.4% (n = 270,000); also: potency is read from the fitted curve at half-maximal effect; actives are rising curves; nearly all actives have a fitted effect of over 50% in size
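In this qHTS, NS1 from influenza A is expressed in budding yeast, where it slows growth. Cells are switched from glucose to 2% galactose medium (pH 6.0, -URA), treated with compound, and growth recovery is read at OD600.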
RE007 growth inh: less growth of the S. pombe RE007 Vpr strain. AID 651644. Potency, µM (doses to about 92.2 µM), without a hit: at the highest dose activity change, negative = less growth, most hits filed as inhibitors. actives 0.21% (n = 360,000). S. pombe RE007 Vpr strain, BacTiter-Glo ATP luminescence, 24 h; active = well fitted falling curve with a large enough effect; inconclusive = small, poorly fitted or top-dose-only effect; inactive = no such curve, though single readings can be large or run the other way; also: potency is read from the fitted curve at half-maximal effect; % is scaled to controls: 0 for no effect and ±100 for the full control effect; nearly all actives have a fitted effect of over 50% in size
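Fission yeast RE007 carrying one integrated HIV-1 vpr copy, seeded at OD 0.01 in PMG+AL medium with 23 nL pinned compound. Grown 24 h at 30 degrees; viability read by BacTiter-Glo luminescence after 5 min.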
Tb PYK inh: blocks Trypanosoma brucei pyruvate kinase | AID 624173 | TbPYK enzyme, Kinase-Glo Plus ATP luminescence, 45 min | Potency, µM (titrated, usually from 76.8 µM), for the others: at the highest dose activity, negative = inhibition, actives largely listed as inhibitors | actives 0.12% (n = 410,000); active = well fitted curve in the direction sought with a large enough effect; inconclusive = small, poorly fitted or top-dose-only effect, or another doubt; inactive = no such curve, though single readings can be large; an effect the other way counts as inactive or inconclusive; also: potency is read from the fitted curve at half-maximal effect; % is scaled to controls: 0 for no effect and ±100 for the full control effect; nearly all actives have a fitted effect of over 50% in size
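Activity of T. brucei pyruvate kinase was followed by Kinase-Glo Plus luminescence after the enzyme reacted 45 min at room temperature with 130 uM ADP (final) and substrate. Test compounds were added before ADP at multiple concentrations.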
LmPK inh: blocks Leishmania mexicana pyruvate kinase activity; purified LmPK, Kinase-Glo ATP luminescence, 1 h; AID 1721; Potency, µM (series often up to 57.5 µM), inactives show top-dose activity change, negative = inhibition, usual class: inhibitors; actives 0.37% (n = 290,000); Q27686; active = well fitted curve in the direction sought with a large enough effect; inconclusive = small, poorly fitted or top-dose-only effect, or another doubt; inactive = no such curve, though single readings can be large; an effect the other way counts as inactive or inconclusive; also: potency is read from the fitted curve at half-maximal effect; % is scaled to controls: 0 for no effect and ±100 for the full control effect
Target sequence (Q27686 whole entry, looked up): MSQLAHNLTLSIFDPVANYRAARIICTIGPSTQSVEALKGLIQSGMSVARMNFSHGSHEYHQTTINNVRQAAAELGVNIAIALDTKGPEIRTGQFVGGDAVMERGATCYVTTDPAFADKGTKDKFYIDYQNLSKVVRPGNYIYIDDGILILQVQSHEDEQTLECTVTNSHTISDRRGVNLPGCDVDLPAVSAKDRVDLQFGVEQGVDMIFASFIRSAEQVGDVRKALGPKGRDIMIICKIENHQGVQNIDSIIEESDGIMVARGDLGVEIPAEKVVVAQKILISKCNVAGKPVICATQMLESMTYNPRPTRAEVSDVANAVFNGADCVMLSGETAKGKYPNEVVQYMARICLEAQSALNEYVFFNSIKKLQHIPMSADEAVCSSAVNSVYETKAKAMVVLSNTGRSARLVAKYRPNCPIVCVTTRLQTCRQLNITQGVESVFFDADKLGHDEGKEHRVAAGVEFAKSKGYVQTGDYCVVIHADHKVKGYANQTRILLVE
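Purified LmPK (0.1 nM) with 0.5 mM PEP and 0.1 mM ADP in imidazole buffer pH 7.2 with MgCl2/KCl, 1 h at room temperature. ATP formed was read by luciferase luminescence and normalized to no-enzyme and uninhibited controls.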
Flu NS1 inh: validation of influenza NS1 protein function inhibitors; 1,400 tested, under 10 active; shares compounds with NS1 inh; influenza NS1 function cell assay, 15-point titration; AID 492980; activity change, negative = inhibition, % at 32.9 µM; also: 0% is about no effect
Active calls of the source: *; ? = inconclusive; . = not tested or not shown; [ ] = another dose, or the depositor's remark. In the library only some 0.77% were active in any assay of this set; here they are far more common. Unless noted, calls follow the shape of the full dose curve.

SMILES	NS1 inh	RE007 growth inh	Tb PYK inh	LmPK inh	Flu NS1 inh
O=C(Nn1c(SCc2cccc([N+](=O)[O-])c2)nc2ccccc2c1=O)c1ccccc1	14.1µM*	-5.9%	-1.9%	1.9%	-7.4
Cc1ccc(/C=N/NC(=O)c2ccc(-c3ccccc3)cc2)o1	-41.9%	-18.2%	-2.1%	0.4%	.
COc1ccc(OC)c(S(=O)(=O)n2nnc3ccccc32)c1	?	19.2%	0.2%	2.2%	-38.1
COC(=O)N1C2=C(c3ccccc3[C@@H]1CC(=O)Nc1ccc3ccc4cccc5ccc1c3c45)[C@@H]1C(=O)N(c3ccccc3)C(=O)[C@@H]1[C@H](C)C2	.	.	.	-5.2%[11.5 µM]	.
CCOc1ccc(NC(=S)N(CCc2c(C)[nH]c3ccc(C)cc23)Cc2ccco2)cc1	11.2µM*	-13.1%	-6.6%	0.3%	-32.6
N#C/C(=C(\O)C(=O)O)c1ccc(-c2cccc3ccccc23)cc1	-7.2%	.	.	.	.
COc1cccc(Cn2c(=O)cnc3cnc(Oc4cccc(Cl)c4)nc32)c1	.	.	-3.4%	.	.
COC(=O)c1c(C)oc2ccc(N(C(=O)c3ccncc3)S(=O)(=O)c3ccc4ccccc4c3)cc12	11.2µM*	6.5%	-9.8%	1.4%	3.2
COc1cc(NC(=O)c2cc(-c3ccco3)on2)c(OC)cc1Cl	-13.5%	13.3%	-3.9%	-1.5%	.
Cc1nn(C)cc1/C=N\NC(=O)c1csc2c1CCCC2	?	7.6%	-7.6%	-8.2%	1.7
O=C(COC(=O)c1cccs1)c1ccc2ccccc2c1	5.3%	?	2.6%	-3.3%	.
CN(Cc1ccco1)C(=O)Cn1nc(-c2ccc(Cl)cc2)ccc1=O	.	-3.0%	3.3%	-1.7%[11.5 µM]	.
COc1ccc(NC(=O)c2cnc3sccn3c2=O)cc1OC	-6.3%	.	.	.	.
Clc1cccc(N2CCN(c3nnnn3-c3ccccc3)CC2)c1	.	6.6%	1.2%	2.2%	.
O=C(CC(c1ccccc1)c1cc(Br)ccc1O)NCC1(c2ccccc2)CCCC1 (stereo not drawn)	.	.	-1.0%	.	.
COc1cc(C(=O)NCCc2ccc(S(N)(=O)=O)cc2)cc(OC)c1OC	?	5.6%	-5.6%	4.8%	1.1
COC(=O)c1c(C)cc(O)c(C=O)c1O	.	?	0.2%	.	.
CCCC(=O)Nc1cccc2c1CCCC2	5.62µM*	51.9%	-12.4%	0.3%	12.0
CCc1ccc2c(c1)c(=O)c(C(=O)c1ccccc1)cn2CC(=O)Nc1ccc(C)c(Cl)c1	.	.	-0.7%	.	.
Cc1ccc(S(=O)(=O)N(C)Cc2ccc(C(=O)NN=C(CC(C)C)CC(C)C)cc2)cc1	?	7.6%	0.3%	1.2%	.
CSC1=NCCN1C(=O)c1ccc2c(c1)OCO2	?	7.7%	-1.1%	3.5%	-0.3
Cc1csc(SCC(=O)Nc2nncs2)n1	?	9.8%	0.0%	1.3%	-22.0
NCCCNCCCCNC(=O)C(O)NC(=O)CCCCCCN=C(N)N (stereo not drawn)	.	.	0.0%	.	.
O=C(O)/C=C/c1nc(-c2ccccc2)n2ccccc12	?	-8.2%	-3.2%	5.1%	-1.3
Cc1cc(C)n2nc(C(=O)Nc3ccc4c(c3)OCO4)nc2n1	?	-4.0%	-5.1%	-14.3%	.
SMILES	NS1 inh	RE007 growth inh	Tb PYK inh	LmPK inh	Flu NS1 inh
N#Cc1ccsc1NC(=O)CN1CCCCCC1	-3.6%	-23.4%	2.0%	-3.6%	.
CCOC(=O)c1c(C)[nH]c(C)c1S(=O)(=O)N1CCC(C(=O)N2CCN(c3cccc(C)c3)C(C)C2)CC1 (stereo not drawn)	.	.	-5.0%	.	.
O=S(=O)(Nc1nc2ccccc2nc1N1CCc2ccccc2C1)c1ccc(Br)cc1	-36.2%	-28.4%	-6.2%	?	.
COc1ccc(N2C(=O)CC(Sc3nc(C)cc(C)c3C#N)C2=O)cc1 (stereo not drawn)	-47.1%	-11.6%	-4.0%	4.0%	.
COc1ccc(NC(=O)C2CCCN(c3nnc(C)c4c(C)n(-c5ccccc5)nc34)C2)cc1Cl (stereo not drawn)	.	.	-2.3%	.	.
COc1cc(/C=C2/C(=O)N(c3ccc(Br)cc3)N=C2C)cc(OC)c1OC	11.2µM*	26.9%	-11.9%	3.4%	-16.9
Fc1ccc(Cl)cc1/C=N/n1cnnc1SCc1ccccc1	3.7%	-2.2%	-1.1%	1.8%	.
Cc1cc(Nc2ccc(F)cc2F)n2nc(C)nc2n1	12.6µM*	-3.1%	-3.2%	-5.7%	-27.3
O=C(CSc1nc2ccccc2c2nc3ccccc3n12)NCc1ccco1	2.82µM*	-0.1%	5.7%	5.1%	33.5
COc1ccc2c(c1)sc1ncc(C(=O)NCc3cccc(Cl)c3)c(=O)n12	.	.	-2.6%	.	.
CCC1(CC)NC(=O)N(CC(=O)OCn2nnc3ccccc3c2=O)C1=O	7.08µM*	-7.5%	1.3%	4.1%	2.9
O=C(NCCSc1c(-c2ccccc2)[nH]c2ccccc12)c1cc2ccccc2oc1=O	11.2µM*	3.0%	-10.9%	3.6%	-3.2
O=C(CCN1C(=O)C2CC=C(Cl)CC2C1=O)Nc1ccccc1O (stereo not drawn)	?	1.2%	-6.6%	0.0%	9.3
COc1ccc2nc(Nc3nc(CSc4nc5ccccc5[nH]4)cc(=O)[nH]3)nc(C)c2c1	?	22.1%	-5.6%	0.3%	.
Cc1cc(C)n(S(=O)(=O)c2cc(C(=O)O)c(Cl)cc2Cl)n1	?	4.1%	-0.9%	-0.9%	9.6
O=C(N/N=C/C=C/c1ccccc1[N+](=O)[O-])c1cc(-c2ccccc2)n[nH]1	2.24µM*	-8.9%	-0.8%	1.0%	9.8
COc1cccc(C(C)NC(=O)Nc2cccc(C(F)(F)F)c2)c1 (stereo not drawn)	?	-11.2%	-3.7%	4.1%	?
COc1ccc(-n2c(SCC(=O)Nc3ccc([N+](=O)[O-])cc3OC)nc3ccccc32)cc1	-4.6%	4.7%	-6.9%	-1.8%	.
COc1ccc(NC(=O)Nc2cccs2)cc1OC	?	2.1%	1.5%	5.3%	18.3
COc1ccc(C2=Nc3cccc4cccc(c34)N2)cc1	3.55µM*	-17.4%	-5.2%	7.4%	-3.8
COc1ccc(N(C)S(=O)(=O)c2cccc(C(=O)OC(C(=O)Nc3cc(C)cc(C)c3)c3ccccc3)c2)cc1 (stereo not drawn)	8.91µM*	.	-9.3%	2.3%	26.5
O=C(CSCC(=O)N1CCCc2ccccc21)Nc1nc(-c2ccccc2)cs1	20µM*	-9.1%	0.0%	2.4%	-24.7
Cc1ccc(SCC(=O)Nc2ccc3c(c2)C(=O)N(C)C3=O)cc1	2.51µM*	12.1%	0.0%	-4.5%	13.0
